Reference: PubChem BioAssay AID1259343 (VanderVen Lab, College of Veterinary Medicine, Cornell …, 2017)
Screen size: about 6,200 compounds; about 2,900 (47%) were called active. So high a share suggests a set chosen from earlier hits. Some of the results follow. Values without a mark were called inactive. Cut-off read from the data, not from the text of the source: active = inhibition above about 50%; inactive = the rest.

Assay: Mycobacterium tuberculosis growth inhibition, primary screen (AID 1259343)
Conditions: inhibition: at 10 µM, hits give high values; outcome: 10 uM

Structure (SMILES)	inhibition
Oc1c(Br)cc2oc3c(c2c1C=NCc1ccncc1)CCCC3	84% (active)
CC(=NN=C1NC(=O)CS1)c1cc2ccccc2oc1=O	91.1% (active)
CC1CCC(NC(=O)CSc2nnc(C(C)C)o2)CC1 (configuration not stated)	32.9%
Cc1ccc(OCc2ccc(C(F)(F)F)cc2)c(CO)n1	59.9% (active)
Clc1ccc(C2CN(Cc3cc(-c4cccnc4)no3)CCO2)cc1 (configuration not stated)	6.33%
O=C(NNc1ccc(Cl)c(Cl)c1)c1ccc(NC(=O)C2CC2)cc1	96.5% (active)
CSc1ncc(Cl)c(C(=O)C(C#N)c2nc3ccc(Br)cc3c(=O)[nH]2)n1 (configuration not stated)	15.1%
O=C(Nc1ccc2c(c1)Cc1ccccc1-2)c1ccco1	90% (active)
O=C1c2ccccc2C(=O)c2oc(-c3cc([N+](=O)[O-])cc([N+](=O)[O-])c3)nc21	61.8% (active)
COc1cccc(CNc2nccn(-c3cccc(Cl)c3)c2=O)c1	13.4%
O=[N+]([O-])c1ccc(O)c2ncccc12	102% (active)
COc1ccc(-c2noc(Cc3ccc(F)c(Br)c3)n2)cn1	58.1% (active)
CC(C)c1nccc(-c2nccn2CC2(O)CCN(C)CC2)n1	-4.81%
Fc1cccc(NCCc2ccc(-n3cccn3)cc2)n1	67.5% (active)
CC(C)Cn1c(CN(C)Cc2ncc[nH]2)nc2ccccc21	29.8%
Cc1nc(N)sc1N=Nc1cc(C(F)(F)F)ccc1Cl	18.3%
CCOc1ccc(N2C(=O)C3N=NN(Cc4cccc(C)c4)C3C2=O)cc1 (configuration not stated)	78.4% (active)
c1ccc(-c2noc(CN3CCCC(c4ccccc4)C3)n2)cc1 (configuration not stated)	inactive
O=C(c1ccccc1)C1CCCN(Cc2nc(COc3ccccc3)no2)C1 (configuration not stated)	inactive
COC(=O)CCc1nnc(NS(=O)(=O)c2ccc(C)c(C)c2)s1	48.8%
COc1ccc(CCNC(=O)c2cnc(C)cn2)cc1OC	41.9%
C(=Nn1c(-c2ccccc2)csc1=NCCc1ccccc1)c1ccccn1	21.8%
CN1CCc2c(sc(NC(=O)C(C)(C)C)c2-c2nc3ccccc3s2)C1	52.2% (active)

Structure (SMILES)	inhibition
Nc1ncc(Cc2ccc(Br)cc2)s1	46.1%
O=S(=O)(Nc1ccc(Br)cc1Br)c1ccc(Cl)s1	86.1% (active)
Cc1ccc(-c2csc3nc(C4CC4)[nH]c(=O)c23)c(C)c1	6.81%
CCCNC(=O)CN1CCc2cc(Br)ccc21	74.1% (active)
O=C(c1ccc(-c2ccccc2)cc1)C1CCCN(C(=O)CSc2ncccn2)C1 (configuration not stated)	9.54%
NC(=O)C1CCN(c2nc3cc(C(F)(F)F)ccc3s2)C1 (configuration not stated)	34.5%
O=C(O)c1cn(Cc2ccccc2)nc1OCc1ccccc1	72.7% (active)
O=C(Cn1ncc(Cl)c(Cl)c1=O)c1cc(F)ccc1F	-50.8%
O=C1OC(c2ccccc2Br)=NC1=Cc1ccc2ccccc2c1	-28.9%
COc1ccc(Oc2cnn(-c3ccc(Cl)cc3)c(=O)c2Nc2ccc(C(=O)O)cc2)cc1	28%
O=C(CCc1nc2ccccc2o1)N1CC=C(c2ccccc2)CC1	29.9%
COc1ccc(NC(=O)N(Cc2ccco2)C(C)c2nc3ccccc3c(=O)n2-c2ccccc2)cc1 (configuration not stated)	-7.33%
CCc1cnc(N2CC[C@@H](c3ccc4ccccc4c3)[C@H](O)C2)nc1	86.1% (active)
Cc1cc(C)n(-c2nc(NC(C)C)nc(NC(C)(C)C)n2)n1	101% (active)
C=CCc1c(C)nc2c(-c3cccc(Cl)c3)c(C)[nH]n2c1=O	99.8% (active)
O=C1CCCc2c1[nH]c1ccc(-c3ccccc3CO)cc21	90.3% (active)
Cn1nnc2c(Nc3ccc(Oc4ccccc4)cc3)ncnc21	53.9% (active)
CC(=NNc1ccc(C(F)(F)F)cn1)c1ccc2c(c1)Nc1ccccc1S2	-55.5%
CN(C)[C@@H]1C(=O)C(C(N)=O)=C(O)[C@@]2(O)C(=O)C3=C(O)c4c(O)cccc4[C@@](C)(O)[C@H]3C[C@@H]12	60.8% (active)
OCC#CCSc1nnc(-c2ccccc2Br)o1	99.2% (active)
N#CC1(c2ccccc2)CCC2(CC1)N=C(N)Nc1nc3cc4c(cc3n12)OCCCO4 (configuration not stated)	45.8%
N#Cc1cccc(CN2CCN3C(C(=O)Nc4ccc(-n5cccn5)cc4)=COC3=NC2=O)c1	85.8% (active)
O=C1CCC(=O)N1c1ccc(-c2nc3sc4c(c3c(=O)o2)CCC4)cc1	-4.37%

Structure (SMILES)	inhibition
O=C(Nc1ccc(-n2cccc2)cc1)C1=COC2=NC(=O)N(Cc3ccccc3)CCN12	84.6% (active)
O=S(=O)(Nc1ccc(OC(F)F)c(Cl)c1)c1ccc(Cl)c(Cl)c1	-2.94%
CC1=C(C(=O)OCCOc2ccccc2)C(c2ccccc2[N+](=O)[O-])NC(=O)N1C (configuration not stated)	-7.53%
COc1ccc(/C=C/c2nc3cc(C)ccc3s2)cc1O	23.6%
CC(Sc1n[nH]c(-c2cccs2)n1)c1ccc(F)cc1F (configuration not stated)	10.1%
CCn1c(=S)[nH]c2sc3c(c2c1=O)CCCC3	38.1%
CC1Cc2cc(-c3cc(CC(=O)NCc4cccnc4)no3)ccc2O1 (configuration not stated)	37.3%
O=C(NCc1ccc(OC(F)F)cc1)c1ccc(Cl)cc1	85.9% (active)
O=C(Nc1cccc([N+](=O)[O-])c1)C1COc2ccccc2O1 (configuration not stated)	97.2% (active)
COc1ccccc1C(=O)Nc1nnc(CC(C)C)s1	21.6%
O=C(C=Cc1cccs1)N1CCN(Cc2nc3ccccc3s2)CC1	67.3% (active)
Cc1cccc(C(=O)N2N=C(c3ccccc3)CC2(O)C(F)(F)F)c1O (configuration not stated)	49.1%
O=C(C=Cc1ccc([N+](=O)[O-])cc1)c1ccc(F)cc1	25.8%
Cc1ccc(C)c2sc(OC3CCN(S(=O)(=O)c4cccnc4)CC3)nc12	31.8%
Cc1ccc(C=NNC(=O)NC2CCCCC2)o1	-14.7%
O=C(O)c1ccc(COc2cccc(Cl)c2)s1	81.8% (active)
O=[N+]([O-])C1=C(Nc2ccc(-c3ccccc3)cc2)CS(=O)(=O)C1	95.9% (active)
O=C(Nc1nc(C2CC2)cs1)c1cc2ccccc2cc1O	11.4%
Cc1cc(NC(=O)c2ccccc2)n(-c2nc(C)c(C)c(=O)[nH]2)n1	-21.2%
COc1ccc(-c2cnnc(N3CCC(c4ccccc4Cl)C3)n2)cc1 (configuration not stated)	inactive
CCc1cccc2c3c([nH]c12)C(CC)(CC(=O)O)OCC3 (configuration not stated)	56.6% (active)
